Mdm2-MdmX inh: inhibitors of human Mdm2/MdmX interaction | O15151+Q00987 | SaOS-2 split-luciferase Mdm2/MdmX complementation, luminescence | inhibition, % at 8 µM | hit rate 3% among 330,000;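 active = inhibition of at least 50% at 8 µM in the primary screen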
Target sequence (O15151 whole entry, looked up): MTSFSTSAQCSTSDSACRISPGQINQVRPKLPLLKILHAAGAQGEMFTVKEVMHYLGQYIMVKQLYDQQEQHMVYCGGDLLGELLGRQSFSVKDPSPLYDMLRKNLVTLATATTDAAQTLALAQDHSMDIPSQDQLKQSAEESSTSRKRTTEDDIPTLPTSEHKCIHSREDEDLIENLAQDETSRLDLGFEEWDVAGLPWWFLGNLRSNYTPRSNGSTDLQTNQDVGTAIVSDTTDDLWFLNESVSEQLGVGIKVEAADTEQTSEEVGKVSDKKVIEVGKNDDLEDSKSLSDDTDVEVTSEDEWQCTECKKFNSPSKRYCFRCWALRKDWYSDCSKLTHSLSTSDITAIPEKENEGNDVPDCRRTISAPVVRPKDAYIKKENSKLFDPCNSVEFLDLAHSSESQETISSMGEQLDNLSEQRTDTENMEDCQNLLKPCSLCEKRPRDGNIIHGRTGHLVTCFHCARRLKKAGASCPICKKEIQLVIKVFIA
Target sequence (Q00987 whole entry, looked up): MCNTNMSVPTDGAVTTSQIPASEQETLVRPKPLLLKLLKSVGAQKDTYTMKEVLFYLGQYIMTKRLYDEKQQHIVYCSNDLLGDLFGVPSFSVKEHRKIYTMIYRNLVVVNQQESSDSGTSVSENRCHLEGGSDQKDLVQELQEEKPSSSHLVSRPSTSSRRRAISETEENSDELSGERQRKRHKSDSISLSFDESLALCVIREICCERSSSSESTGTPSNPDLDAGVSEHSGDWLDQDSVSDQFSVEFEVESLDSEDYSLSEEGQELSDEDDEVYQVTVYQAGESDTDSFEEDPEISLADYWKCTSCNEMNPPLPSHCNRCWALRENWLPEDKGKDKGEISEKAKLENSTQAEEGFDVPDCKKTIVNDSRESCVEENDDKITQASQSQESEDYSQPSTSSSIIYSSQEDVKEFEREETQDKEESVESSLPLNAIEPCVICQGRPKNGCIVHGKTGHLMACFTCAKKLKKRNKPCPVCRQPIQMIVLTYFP
tim10-1 inh: tim10-1 yeast growth inhibition. inhibition, % at 20 µM. hit rate 2.2% among 330,000. S. cerevisiae tim10-1 ts strain growth, BacTiter-Glo, 24 h;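 active = inhibition of at least 40%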;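 note: mutant grown at 25 °C; 0% = DMSO wells with yeast and 100% = wells holding no yeast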
MPTP inh: inhibitors of mitochondrial permeability transition pore; isolated mouse mitochondria, Ca2+ swelling absorbance, 30 min; inhibition, % at 10 µM; hit rate 1.4% among 360,000;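 active = inhibition of 50% or more, scaled per plate between neutral and stimulator controls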;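 note: 0% = DMSO wells given calcium and 100% = 1 mM EGTA wells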
TIM10 inh: TIM10 yeast growth inhibition; S. cerevisiae TIM10 strain growth, BacTiter-Glo luminescence, 24 h; inhibition, % at 10 µM; hit rate 1.4% among 330,000; AID 463195;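 active = inhibition of 40% or more at the single tested concentration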;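 note: wild-type TIM10 isogenic control strain grown at permissive 25 °C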
tim23-1 inh: inhibits growth of tim23-1 mutant yeast; S. cerevisiae tim23-1 growth, BacTiter-Glo luminescence, 24 h; inhibition, % at 20 µM; hit rate 1.3% among 330,000; AID 463212;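 active = growth inhibition of the mutant yeast at or above 50%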;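 note: temperature-sensitive mutant grown at 25 °C; plate controls were DMSO-treated mutant yeast for no effect and medium wells lacking yeast for full effect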
Mdm2-MdmX conf: confirmation of human Mdm2/MdmX interaction inhibitors. Mdm2-MdmX binding, luminescent assay. hit rate 55% among 10,000. shares compounds with Mdm2-MdmX inh. AID 489028. inhibition, % at 8 µM; in the data active = inhibition above about 40%
FLuc counter: inhibits full-length luciferase, flagging false Mdm2/MdmX hits; SaOS-2 full-length luciferase counterscreen, luminescence; hit rate 77% among 6,200; AID 504607; shares compounds with Mdm2-MdmX inh; inhibition, % at 8 µM;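 active = mean inhibition at 8 µM reaching about 37%, which flags the compound as non-specific, limit read from the data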;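 note: p53-null SaOS-2 cells with luciferase driven by a doxycycline-inducible promoter; compound on cells about two nights before reading with doxycycline added after day one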
Starred values were filed as active, the others as inactive. The list is not random: actives were taken first. Their share in the collection is about 6.3%.

Screening COc1ccc(OCc2cccc(C(=O)O)c2)cc1 returned Mdm2-MdmX inh 85*, tim10-1 inh 4, MPTP inh -4, TIM10 inh 0, tim23-1 inh 14, Mdm2-MdmX conf 81* and FLuc counter 50*.
`O=C(CN(c1cccc(C(F)(F)F)c1)S(=O)(=O)c1ccc(Cl)c([N+](=O)[O-])c1)NCc1ccccc1Cl` gave Mdm2-MdmX inh 73*, tim10-1 inh -7, MPTP inh 33, TIM10 inh -4, tim23-1 inh -33, Mdm2-MdmX conf 32 and FLuc counter 103*.
Screening O=c1cc(CSc2ccc(Cl)cc2)nc(-c2ccccn2)[nH]1 returned Mdm2-MdmX inh 89*, tim10-1 inh 27, MPTP inh -2, TIM10 inh -33, tim23-1 inh 25, Mdm2-MdmX conf 78* and FLuc counter 31.
`COc1ccc(C2Nc3ccc4ccccc4c3-c3c2c(=O)oc2ccccc32)cc1` (configuration not stated) gave Mdm2-MdmX inh 79*, tim10-1 inh -13, MPTP inh 16, TIM10 inh -9, tim23-1 inh 15 and Mdm2-MdmX conf 21.
Screening CCc1nc(Sc2nnnn2-c2ccccc2)c2c3c(sc2n1)CCCC3 returned Mdm2-MdmX inh 93*, tim10-1 inh 6, MPTP inh 3, TIM10 inh -13, tim23-1 inh 13, Mdm2-MdmX conf 84* and FLuc counter 52*.
Screening CN1CCN(c2ccc(C(=O)c3cn(-c4ccc(F)c(Cl)c4)nn3)cc2)CC1 returned Mdm2-MdmX inh 81*, tim10-1 inh 27, MPTP inh 1, TIM10 inh -9, tim23-1 inh 12, Mdm2-MdmX conf 42* and FLuc counter 91*.
Screening O=C(c1ccncc1)N1N=C(c2ccc(Br)cc2)CC1c1ccccc1O (configuration not stated) returned Mdm2-MdmX inh 43, tim10-1 inh -76, MPTP inh -1, TIM10 inh 17 and tim23-1 inh 38.
O=C(Nc1nc2ccccc2s1)Nc1ccc([N+](=O)[O-])cc1Cl was read as Mdm2-MdmX inh 42, tim10-1 inh -19, TIM10 inh -19 and tim23-1 inh -22.
`COc1cc(-c2cc(C(=O)Nc3ccncc3)c3ccccc3n2)cc(OC)c1OC` gave Mdm2-MdmX inh 18, tim10-1 inh 15, MPTP inh -1, TIM10 inh 0 and tim23-1 inh 8.
Cc1ccc(C(=O)O/N=C(\N)c2ccc(C(F)(F)F)cn2)cc1 was read as Mdm2-MdmX inh 57*, tim10-1 inh -32, MPTP inh 4, TIM10 inh 7, tim23-1 inh -3 and Mdm2-MdmX conf -16.
O=C(O)C1CCCCC1C(=O)Nc1ccc(S(=O)(=O)N2CCOCC2)cc1 (configuration not stated) was read as MPTP inh -1.
`OC(c1ccc(-c2ccccc2)cc1)c1ncc(-c2ccccc2F)[nH]1` (configuration not stated) gave MPTP inh 3.
`O=C(CCC(=O)OCC(=O)c1ccc(C(F)(F)F)cc1)OCC(=O)c1ccc(C(F)(F)F)cc1` gave Mdm2-MdmX inh 31, tim10-1 inh -9, MPTP inh -1, TIM10 inh -16 and tim23-1 inh -6.
`N=c1n(CCN2CCCCC2)c2ccccc2n1CC(=O)c1ccc(Cl)c(Cl)c1` gave Mdm2-MdmX inh 42, tim10-1 inh 14, MPTP inh -2, TIM10 inh -17 and tim23-1 inh -35.
`Cc1ccc(Cn2c(=N)n(CC(O)COc3ccccc3)c3ccccc32)cc1` (configuration not stated) gave Mdm2-MdmX inh 69*, tim10-1 inh 6, MPTP inh 3, TIM10 inh 19, tim23-1 inh 3, Mdm2-MdmX conf 76* and FLuc counter 62*.
CNc1ncnc2c1ncn2[C@H]1CN(C2CCCC2)C[C@@H](CO)O1 was read as MPTP inh 0.
For Cc1nn(-c2ccccc2)c(N2CCCC2)c1/C=N/NC(=O)c1cc(-c2cccnc2)nc2ccccc12 the results were Mdm2-MdmX inh 56*, tim10-1 inh 3, MPTP inh 2, TIM10 inh 10, tim23-1 inh 9 and Mdm2-MdmX conf 22.
Screening O=C(C[C@H]1CC[C@H]2[C@@H](COC[C@@H](O)CN2C(=O)c2cnccn2)O1)NCc1ccc(Oc2ccccc2)cc1 returned MPTP inh 6.
`CCOc1ccc(-c2cc(C(=O)Nc3ccc4c(c3)OCCO4)c3ccccc3n2)cc1` gave Mdm2-MdmX inh 50*, tim10-1 inh 25, MPTP inh -3, TIM10 inh 22, tim23-1 inh 25, Mdm2-MdmX conf 40* and FLuc counter 97*.
Screening CCOC(=O)c1noc2c1CCC2 returned MPTP inh -1.
Screening CCOC(=O)CNC(=O)N1C[C@H]2CON(C)[C@H]2C[C@H]1c1ccccc1Br returned MPTP inh -2.
Screening O=C(CN(c1cccc(C(F)(F)F)c1)S(=O)(=O)c1ccc(Cl)c([N+](=O)[O-])c1)NCc1ccccc1 returned Mdm2-MdmX inh 82*, tim10-1 inh -2, MPTP inh 1, TIM10 inh -4, tim23-1 inh -9, Mdm2-MdmX conf 40* and FLuc counter 59*.
`Cc1ccc(CS(=O)(=O)c2ccccc2-c2nnc(-c3ccc(Cl)cc3)o2)cc1` gave Mdm2-MdmX inh 55*, tim10-1 inh 0, MPTP inh 0, TIM10 inh -14, tim23-1 inh -6 and Mdm2-MdmX conf 18.
Screening CCSC1=C(C#N)C(c2ccc(C)s2)CC(=O)N1 (configuration not stated) returned Mdm2-MdmX inh -19, tim10-1 inh -23, MPTP inh 1, TIM10 inh 12 and tim23-1 inh 34.
`COc1ccccc1/C=N/N1C(=O)C(CC(=O)Nc2ccc([N+](=O)[O-])cc2OC)SC1=Nc1cccc(C)c1C` (configuration not stated) gave Mdm2-MdmX inh 65*, tim10-1 inh 12, TIM10 inh 19, tim23-1 inh 12, Mdm2-MdmX conf 47* and FLuc counter 78*.
For Cn1nccc1-c1ccc(C(=O)NCc2ccco2)c2occc12 the results were MPTP inh 0.
c1ccc(N=NC2=NN(c3ccccc3)CS2)cc1 was read as MPTP inh 12.
For CC(=O)NNc1nc2ccccc2s1 the results were Mdm2-MdmX inh -18, tim10-1 inh 5, MPTP inh -2, TIM10 inh -3 and tim23-1 inh 4.
For Cc1ccc(-c2nn3c(C)nnc3c3ccccc23)cc1S(=O)(=O)NC(C)(C)CO the results were Mdm2-MdmX inh 71*, tim10-1 inh 23, MPTP inh 2, TIM10 inh -5, tim23-1 inh 10, Mdm2-MdmX conf 53* and FLuc counter 78*.
Screening CS(=O)(=O)Nc1cccc(NC(=O)C2Cc3c(-c4ccccc4)ccnc3O2)c1 (configuration not stated) returned MPTP inh 8.
